# Data: PubChem BioAssay
# Values without a mark were called inactive. Activity calls are given as the source filed them.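 The calls were made as follows: active = inhibition above the hit cutoff set in the earlier primary screen (cut at about 27% in these data); inactive = the rest.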
# Target: Protein phosphatase methylesterase 1 (Homo sapiens) (UniProt Q9Y570)
# Assay: human PME-1 methylesterase inhibition confirmation – biochemical, fluorescence polarization, FP-Rh probe, triplicate (AID 2171);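 also: 0% = enzyme with DMSO and 100% = wells lacking PME-1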
# Conditions: recombinant PME-1, FP-Rh probe fluorescence polarization; at 5.9 µM; stronger effect = higher value
# Protein phosphatase methylesterase 1 (Homo sapiens), sequence (Q9Y570 whole entry, looked up): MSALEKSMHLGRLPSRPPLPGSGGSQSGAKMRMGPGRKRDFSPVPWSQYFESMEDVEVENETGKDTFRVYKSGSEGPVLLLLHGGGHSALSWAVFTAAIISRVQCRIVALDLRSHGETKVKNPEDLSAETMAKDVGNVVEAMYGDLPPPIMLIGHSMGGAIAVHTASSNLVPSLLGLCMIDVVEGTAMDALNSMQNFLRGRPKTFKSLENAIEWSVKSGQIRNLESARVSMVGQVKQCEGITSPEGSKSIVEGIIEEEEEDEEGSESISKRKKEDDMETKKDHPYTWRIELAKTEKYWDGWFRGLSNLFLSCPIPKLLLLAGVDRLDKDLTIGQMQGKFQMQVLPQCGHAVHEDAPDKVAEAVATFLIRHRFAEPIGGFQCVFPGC
row,SMILES,inhibition
1,CC(C)=NNc1nc2sc3c(c2c(=O)[nH]1)CC(C)(C)OC3,14.6%
2,Cc1ccc2nc(/C(C#N)=C/c3ccc(O)c(O)c3)[nH]c2c1,17.9%
3,COc1ccc(OC)c(N2C(=O)CC(Cc3ccc(C)cc3)C2=O)c1 (stereo not given),0.52%
4,COc1cc2c(cc1NC(=O)c1cccnc1)oc1ccccc12,25.8%
5,CCCCN(CCCC)CCNC(=O)c1cn(CC)c2ccc(S(=O)(=O)N(C)C3CCCCC3)cc2c1=O,85% (active)
6,CCCCNc1c2c3c(cccc3n(C)c1=O)C(=O)c1ccccc1-2,71.1% (active)
7,O=[N+]([O-])c1ccccc1/C=C/C=N/Nc1ccc(S(=O)(=O)Nc2ccc(Cl)cc2)cc1[N+](=O)[O-],14.2%
8,O=C(O)c1ccc(-c2ccc(/C=N/Nc3ccc([N+](=O)[O-])cc3)o2)cc1,33.5% (active)
9,CC(C)=CCc1cc(-c2oc3cc(O)cc(O)c3c(=O)c2O)ccc1O,36.8% (active)
10,Cn1c(=O)c(Nc2ccc(O)cc2)c2c3c(cccc31)C(=O)c1ccccc1-2,36% (active)
11,C/C(=N\Nc1cccc([N+](=O)[O-])c1)c1ccccc1O,39.4% (active)
12,COc1cc2c(cc1OC)CN(C(=O)c1ccc3[nH]c(C)c(C)c3c1)CC2,38.8% (active)
13,COc1cc2nc(Nc3ccc(C)c(Cl)c3)nc(N)c2cc1OC,49.4% (active)
14,Nc1cc(N)cc(-c2nc3ccccc3[nH]2)c1,3.51%
15,COc1ccc2oc(=O)c(-c3csc(Nc4cccc(O)c4)n3)cc2c1,9.36%
16,C=CCCC(=O)Nc1nc(C)c(-c2csc(Nc3ccc(Cl)cc3)n2)s1,48.2% (active)
17,CCOc1ccc(NC(=S)Nc2ccc3nsnc3c2)cc1,24.1%
18,N#Cc1c(N)nc2c3c(sc(=N)c2c1N)NC(=O)CC3c1ccccc1 (stereo not given),29% (active)
19,Nc1c(C(=O)Nc2ccc(Br)cc2)sc2nc(-c3ccco3)ccc12,34.4% (active)
20,Cn1c(N/N=C/c2c[nH]c3ccccc23)nc2ccccc21,28.6% (active)

row,SMILES,inhibition
1,Cc1sc2ncnc(OCC(=O)N3CCN(S(=O)(=O)c4ccc(Cl)cc4)CC3)c2c1C,11.1%
2,COC(=O)N1C(=O)[C@](c2ccccc2)(C2CCCCC2)N1C(=O)OC,76.6% (active)
3,CCNc1ccc2noc3c2c1C(=O)c1ccccc1-3,87.6% (active)
4,NNc1nc2cc3c(cc2s1)OCCO3,8.82%
5,Cc1[nH]c2ccccc2c1/C=N/Nc1nc(Nc2ccccc2)nc(N2CCOCC2)n1,34.2% (active)
6,CCOc1ccc(NC(C(=O)Nc2cccc(C(C)=O)c2)c2ccccc2)cc1 (stereo not given),33.5% (active)
7,N#C/C(=C\c1ccc(O)c(O)c1)C(=O)Nc1cccc2ncccc12,-29.9%
8,Cc1cc(N/N=C/c2ccc(O)cc2O)nc(-c2ccccc2O)n1,39.8% (active)
9,CCN(CC)C(=O)CSc1nc2c(sc(=S)n2-c2ccccc2)c(=O)n1Cc1ccco1,78.6% (active)
10,Cc1[nH]c2ccccc2c1/C=N/NC(=O)c1cc(-c2ccncc2)nc2ccccc12,23%
11,N#Cc1ccccc1Cn1c(=O)n(-c2ccc(CC(=O)NCc3ccco3)cc2)c(=O)c2sccc21,38.4% (active)
12,C=CCn1c(NS(=O)(=O)c2ccccc2)c(S(=O)(=O)c2ccc(C)cc2)c2nc3ccccc3nc21,8.89%
13,COc1ccc2c(Cl)c(C(=O)N/N=C/c3c(C)[nH]c4ccccc34)sc2c1,18.5%
14,COc1ccc(C2Nc3cccc4cccc(c34)N2)cc1Br,15.1%
15,CCC1(C)Cc2c(sc3nc(NN)n(C)c(=O)c23)CO1 (stereo not given),-1.24%
16,CCOC(=O)C1CCCN(C(=O)C2c3ccccc3Oc3ccccc32)C1 (stereo not given),16%
17,Cc1cc(Nc2ccc(O)cc2)ccc1N,17.6%
18,O=C(c1ccccc1F)N1CCN(Cc2nc3sc4c(c3c(=O)[nH]2)CCCC4)CC1,19.9%
19,Cc1cc(C)cc(NC(=S)NCCc2c[nH]c3ccccc23)c1,25.5%
20,Cc1ccc(C)c(NC(=O)COC(=O)c2cc3ccccc3oc2=O)c1,22.3%
